Reference: PubChem BioAssay AID1159580 (chemical genetic matrix, 2015)
Where “and” joins values, the source holds several entries; their conditions need not be identical. Equal entries are not always repeated. Out of some 5,500 compounds screened, about 2,000 (36%) were called active. Inconclusive results (about 18%) are left out. Rule as the data show it: active = normalized growth mostly below about 0.91 (no sharp cut-off); inconclusive = no clear call, values can overlap the other calls; inactive = mostly above about 0.92. The list shows a part of the results.

Assay: chemical genetic growth profiling, strain panel (AID 1159580);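 also: tested at 20 µM; growth read once vehicle control cultures reached saturation at 30 °C; 1 = growth at the plate median or of vehicle wells; lower values mean less growth of the strain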
Conditions: S. cerevisiae deletion strains, growth OD

Measured: normalized growth

NCCc1ccc(O)c(O)c1
inactive: locus YAL013W, strain DEP1, stronger effect = lower value 1 and 0.968 | locus YAL021C, strain ccr4, stronger effect = lower value 1.01 | locus YAL026C, strain drs2, stronger effect = lower value 1 | locus YAL030W, strain snc1, stronger effect = lower value 1.01 | locus YAL040C, strain CLN3, stronger effect = lower value 0.983 | locus YBL061C, strain skt5, stronger effect = lower value 0.998 | locus YBR009C, strain hhf1, stronger effect = lower value 0.978 | locus YBR021W, strain FUR4, stronger effect = lower value 0.999 | locus YBR023C, strain chs3, stronger effect = lower value 1 | locus YBR171W, strain sec66, stronger effect = lower value 0.997 | locus YBR229C, strain ROT2, stronger effect = lower value 1 | locus YBR231C, strain swc5, stronger effect = lower value 0.997 | locus YBR279W, strain paf1, stronger effect = lower value 1 | locus YCL011C, strain gbp2, stronger effect = lower value 0.981 | locus YCL016C, strain dcc1, stronger effect = lower value 0.991 | locus YCL029C, strain bik1, stronger effect = lower value 0.965 | locus YCL061C, strain MRC1 (second series), stronger effect = lower value 0.997 | locus YCL061C, strain MRC1, stronger effect = lower value 0.987 | locus YCL069W, strain vba3, stronger effect = lower value 0.981 | locus YCR088W, strain abp1, stronger effect = lower value 0.995 | locus YDL005C, strain med2, stronger effect = lower value 1 | locus YDL035C, strain GPR1, stronger effect = lower value 1.01 | locus YDL040C, strain nat1, stronger effect = lower value 1.01 | locus YDL074C, strain BRE1, stronger effect = lower value 0.978 | locus YDL101C, strain DUN1, stronger effect = lower value 0.988 | locus YDL134C, strain PPH21, stronger effect = lower value 1.04 | locus YDL185W, strain tfp1, stronger effect = lower value 0.979 | locus YDL192W, strain arf1, stronger effect = lower value 0.995 | locus YDR001C, strain nth1, stronger effect = lower value 1 | locus YDR069C, strain doa4, stronger effect = lower value 0.999 | locus YDR101C, strain arx1, stronger effect = lower value 1.01 | locus YDR137W, strain rgp1, stronger effect = lower value 1.03 | locus YDR150W, strain NUM1, stronger effect = lower value 0.992 | locus YDR159W, strain sac3, stronger effect = lower value 1.03 | locus YDR162C, strain NBP2, stronger effect = lower value 1 | locus YDR195W, strain ref2 1.01 | locus YDR297W, strain sur2, stronger effect = lower value 1 | locus YDR318W, strain mcm21, stronger effect = lower value 0.988 | locus YDR334W, strain swr1, stronger effect = lower value 0.996 | locus YDR335W, strain msn5, stronger effect = lower value 1.01 | locus YDR363W, strain ESC2, stronger effect = lower value 0.998 | locus YDR388W, stronger effect = lower value 1 | locus YDR392W, strain spt3, stronger effect = lower value 0.993 | locus YDR502C, strain sam2, stronger effect = lower value 0.998 | locus YEL003W, strain gim4, stronger effect = lower value 0.977 | locus YEL037C, strain rad23, stronger effect = lower value 1 | locus YEL061C, strain CIN8 (second series), stronger effect = lower value 1.02 | locus YEL061C, strain CIN8, stronger effect = lower value 0.997 | locus YER002W, strain NOP16, stronger effect = lower value 1.01 | locus YER015W, strain faa2, stronger effect = lower value 1.02 | locus YER016W, strain bim1, stronger effect = lower value 1 | locus YER110C, stronger effect = lower value 0.984 | locus YER111C, strain swi4, stronger effect = lower value 0.993 | locus YER155C, strain BEM2 (second series), stronger effect = lower value 1 | locus YER155C, strain BEM2, stronger effect = lower value 1 | locus YER167W, strain BCK2, stronger effect = lower value 0.995 | locus YFR010W, strain ubp6, stronger effect = lower value 0.984 | locus YGL078C, strain dbp3, stronger effect = lower value 1 | locus YGL086W, strain mad1, stronger effect = lower value 0.998 | locus YGL167C, strain pmr1, stronger effect = lower value 1.02 | locus YGL173C, strain kem1, stronger effect = lower value 0.98 | locus YGL227W, strain vid30, stronger effect = lower value 1 | locus YGL240W, strain doc1, stronger effect = lower value 1.01 | locus YGL248W, strain PDE1, stronger effect = lower value 0.961 | locus YGL253W, strain hxk2, stronger effect = lower value 0.989 | locus YGR135W, strain pre9, stronger effect = lower value 0.95 | locus YGR229C, strain SMI1, stronger effect = lower value 1.02 | locus YGR252W, strain gcn5, stronger effect = lower value 1.01 | locus YHR013C, strain ard1, stronger effect = lower value 0.993 | locus YHR027C, strain rpn1, stronger effect = lower value 1 | locus YHR030C, strain SLT2, stronger effect = lower value 1 and 1.04 and 1.03 | locus YHR079C, strain IRE1 (second series), stronger effect = lower value 0.994 | locus YHR079C, strain IRE1, stronger effect = lower value 1.03 and 1.04 | locus YHR094C, strain hxt1, stronger effect = lower value 0.996 | locus YHR129C, strain ARP1, stronger effect = lower value 1.01 | locus YHR142W, strain chs7, stronger effect = lower value 1 | locus YHR200W, strain rpn10, stronger effect = lower value 0.994 | locus YIL066C, strain RNR3, stronger effect = lower value 0.987 | locus YIL073C, strain SPO22, stronger effect = lower value 0.891 | locus YIL125W, strain kgd1, stronger effect = lower value 1 | locus YIR030C, strain dcg1, stronger effect = lower value 0.982 | locus YJL092W, strain hpr5, stronger effect = lower value 1.01 | locus YJL095W, strain BCK1 (second series), stronger effect = lower value 1.01 | locus YJL095W, strain BCK1, stronger effect = lower value 0.972 and 1.03 | locus YJL115W, strain asf1, stronger effect = lower value 1.01 | locus YJL129C, strain trk1, stronger effect = lower value 0.998 | locus YJL134W, strain LCB3, stronger effect = lower value 1 | locus YJL154C, strain vps35, stronger effect = lower value 1.01 | locus YJL164C, strain tpk1, stronger effect = lower value 1.01 | locus YJL166W, strain qcr8, stronger effect = lower value 1 | locus YJL168C, strain set2, stronger effect = lower value 1.01
